Measured values taken from the supplement of paper PMC12350171.
Structures can show the parent of a compound that is named as a salt. Values without a mark were called inactive.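 Rule for the calls: active = AUC significantly below DMSO controls by Student t-fit with adjusted P under 0.01; inactive = not significantly reduced.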

Test system: Haemophilus parainfluenzae
Assay: growth AUC normalised to DMSO control (fraction of control); higher = less growth inhibition, active = hit call of the paper
Conditions: 20 µM
Method in brief: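 For the AUC endpoint, growth curves were integrated by the trapezoidal rule up to the exponential-to-stationary transition and normalised to DMSO controls on the same plate. The curves came from OD578 readings taken hourly for 24 h, in three biological replicates. Pathogens had been passaged anaerobically twice and inoculated at an OD578 of 0.01 into pre-reduced mGAM plates carrying 20 μM compound and 1% DMSO, sealed with breathable membranes. Medium for Haemophilus parainfluenzae also contained hemin and NAD.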

Compound | growth AUC normalised to DMSO control
C[C@H](O)C(=O)Nc1c(I)c(C(=O)NC(CO)CO)c(I)c(C(=O)NC(CO)CO)c1I [Iopamidol] | 1.07
CNC(=O)c1c(I)c(C(=O)NCC(=O)Nc2c(I)c(C(=O)O)c(I)c(C(=O)NCCO)c2I)c(I)c(N(C)C(C)=O)c1I [Ioxaglic acid] | 0.921
O=C(NCCNCC(O)COc1ccc(O)cc1)N1CCOCC1 (stereo unspecified) [Xamoterol hemifumarate] | 0.775
CN1CCC(=C2c3ccccc3CC(=O)c3sccc32)CC1 [Ketotifen fumarate] | 0.997
CCC1NC(=O)c2cc(S(N)(=O)=O)c(Cl)cc2N1 (stereo unspecified) [Quinethazone] | 1.16
CCn1cc(C(=O)O)c(=O)c2cc(F)c(N3CCNCC3)nc21 [Enoxacin] | 0.0701 (active)
CO[C@@]1(NC(=O)Cc2cccs2)C(=O)N2C(C(=O)O)=C(COC(N)=O)CS[C@@H]21 [Cefoxitin sodium salt] | 0.0362 (active)
CO/N=C(\C(=O)N[C@@H]1C(=O)N2C(C(=O)O)=C(COC(N)=O)CS[C@H]12)c1ccco1 [Cefuroxime sodium salt] | 0.0255 (active)
CCOC(=O)OC(C)OC(=O)[C@@H]1N2C(=O)[C@@H](NC(=O)[C@H](N)c3ccccc3)[C@H]2SC1(C)C (stereo partly specified) [Bacampicillin hydrochloride] | 0.0618 (active)
O=C(N[C@H](CO)[C@H](O)c1ccc([N+](=O)[O-])cc1)C(Cl)Cl [Chloramphenicol] | 0.0445 (active)
CC(=O)OCC(=O)[C@@]1(O)CC[C@H]2[C@@H]3CCC4=CC(=O)CC[C@]4(C)[C@@]3(F)[C@@H](O)C[C@@]21C [Fludrocortisone acetate] | 1.02
Nc1c2c(nc3ccccc13)CCCC2 [Tacrine hydrochloride] | 1.01
Cc1ccc2c(c1)c1c3n2CCNC3CCC1 (stereo unspecified) [Pirlindole mesylate] | 0.995
CN1CCN(CC(=O)N2c3ccccc3C(=O)Nc3cccnc32)CC1 [Pirenzepine dihydrochloride] | 1.01
Nc1nc(=O)n([C@@H]2CS[C@H](CO)O2)cc1F [(-) Emtricitabine] | 0.97
CC(C)(S)C(N)C(=O)O (racemic) [D,L-Penicillamine] | 0.981

Compound | growth AUC normalised to DMSO control
N#Cc1ccc(C(c2ccc(C#N)cc2)n2cncn2)cc1 [Letrozole] | 1.01
C1N2CN3CN1CN(C2)C3 [Methenamine] | 1.05
Cc1cc2c(cc1S(N)(=O)=O)S(=O)(=O)CCC2 [Meticrane] | 1.04
CC(N/C(=N\C#N)Nc1ccncc1)C(C)(C)C (stereo unspecified) [Pinacidil monohydrate] | 1
CC[N+](CC)(CC)CCOc1cccc(OCC[N+](CC)(CC)CC)c1OCC[N+](CC)(CC)CC [Gallamine triethiodide] | 1.09
CNCC(O)c1ccc(OC(=O)C(C)(C)C)c(OC(=O)C(C)(C)C)c1 (stereo unspecified) [Dipivefrin hydrochloride] | 0.986
CC(COc1ccccc1)N(CCCl)Cc1ccccc1 (stereo unspecified) [Phenoxybenzamine hydrochloride] | 1.01
CC(=O)[C@H]1CC[C@H]2[C@@H]3C[C@H](C)C4=CC(=O)CC[C@]4(C)[C@H]3[C@@H](O)C[C@]12C [Medrysone] | 0.955
CC(C)NCC(O)COc1ccc(COCCOC(C)C)cc1 (stereo unspecified) [Bisoprolol hemifumarate] | 1.13
N[C@@H](Cc1cc(I)c(Oc2ccc(O)c(I)c2)c(I)c1)C(=O)O [Liothyronine] | 0.943
CCOc1ccc(Cc2nccc3cc(OCC)c(OCC)cc23)cc1OCC [Ethaverine hydrochloride] | 1.02
COc1ccc(C(=O)c2ccccc2)c(O)c1 [Oxybenzone] | 1.06
Cc1ccc(C)c(OCCCC(C)(C)C(=O)O)c1 [Gemfibrozil] | 0.971
C=CCSCC1Nc2cc(Cl)c(S(N)(=O)=O)cc2S(=O)(=O)N1 (stereo unspecified) [Althiazide] | 1.07
CC(C)(Sc1cc(C(C)(C)C)c(O)c(C(C)(C)C)c1)Sc1cc(C(C)(C)C)c(O)c(C(C)(C)C)c1 [Probucol] | 1.01
